Tg IFNy HTS = T. gondii growth inhibition under IFN-gamma. Toxoplasma gondii growth in IFN-gamma-treated host cells; active compounds read low. 69,000 tested, 3.8% active. activity change, negative = inhibition, % (concentration not given with the values). AID 1259416; in the data active = activity change below about -70%, passing the limit was not always enough;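 note: host cells are HeLa cells infected with Toxoplasma gondii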
An asterisk follows results filed as active; i = inactive; ! = repeats disagree. Shown is part of a subset that was picked to be rich in hits.

SMILES | Tg IFNy HTS
O=S(=O)(NCc1ccccc1)Nc1ccccc1N1CCOCC1 | -16
O=C(/C=C/c1ccccc1)NC(NC(=S)Nc1ccc(Cl)cc1)C(Cl)(Cl)Cl (centres undefined) | -78*
Cc1sc2ncc(C(=O)N3CCCC4(CNC(=O)O4)C3)c(=O)n2c1C (centres undefined) | -2
CCOc1ccc(-c2nc3c(s2)CN(S(=O)(=O)c2ccc(OCC)cc2)CC3)cc1 | 37
COc1ccccc1NC(=O)c1nnn(Cc2nc(-c3ccccc3)oc2C)c1C | -4
CCCCS(=O)(=O)N1CC(n2nc(-c3ccccc3)ccc2=O)C1 | -37
Cc1cc2nc(C)c(CCC(=O)N3CCCC(c4nc5ccccc5[nH]4)C3)c(C)n2n1 (centres undefined) | 4
O=C(OCc1ccccc1)N1CCOCCN(C(=O)OCc2ccccc2)CCOCC1 | -15
C#C[C@]1(O)CC[C@H]2[C@@H]3CCc4cc(O)ccc4[C@H]3CC[C@@]21C | -79*!
C#CCOC(=O)NC(=O)c1ccc(C(F)(F)F)cc1 | -15
O=C(COCc1ccccc1)NCc1cnn2ccccc12 | -30
CN1CCOCC2(CCCN(C(=O)c3ccc4nc[nH]c4c3)C2)C1 (centres undefined) | 18
COc1ccc(-c2nc(CNS(=O)(=O)c3ccc(OC)cc3)c(C)o2)cc1 | 0
CCCc1[nH]c(=O)cc2cc(OC)c(OC)cc12 | -40
Cc1oc(-c2ccc(C(=O)NCCCc3ccccc3)cc2)nc1CN1CCc2ccccc21 | 122
Cc1cc(N(C)CCO)nc(-c2cccnc2)n1 | -6
CCN1C(=O)CCc2cc(NS(=O)(=O)Cc3cccc(Cl)c3)ccc21 | -34
CC(=O)NC1CC2(CCN(c3ncccn3)CC2)Oc2ccccc21 (centres undefined) | 10
COCc1cc(CN2CCCN(c3ccccc3)CC2)ccc1OC | 11
CCc1ccc(S(=O)(=O)N2CCc3nc(-c4ccc(OC)cc4)sc3C2)cc1 | -15
Cc1ccccc1N(CC(=O)NCCc1ccccc1)C(=O)c1ccc(N2CCCC2)nc1 | -16
COc1ccc(-c2ccc(Nc3ccc(C(=O)N4CCCCCC4)cc3)nn2)cc1 | -84*
CCn1c(=O)c(-c2nc(-c3ccc(OCC(C)C)cc3)no2)c(O)c2ccccc21 | -10
c1ccc(Nc2nc(-c3ccccc3)c(-c3ccccc3)s2)cc1 | -105*
COc1ccc(COc2cc3oc(=O)c4cc(C(C)O)ccc4c3cc2OC)cc1 (centres undefined) | -6
SMILES | Tg IFNy HTS
CCNc1ccnc(N2CCN(Cc3ccc4c(c3)OCO4)CC2)n1 | -13
Cc1cc(C)n(-c2nc(-c3ccccc3)cc(-c3ccccc3)n2)n1 | -23
CC(C)C(=O)N1CCCn2cnc(CN3CCCC3=O)c2C1 | 2
COCC(=O)N1CCn2c(CN3CCN(C)CC3)cnc2C1 | -5
CCN(CC)S(=O)(=O)c1ccc2c(c1)cc(C(=O)NCC1CCN(Cc3ccc(C)cc3)C1)n2C (centres undefined) | -96*
CS(=O)(=O)N1CCc2sc(C(=O)Nc3ccccc3F)cc21 | -19
Cc1cnn(Cc2nc(-c3ccc(NC(=O)CCc4ccccc4)cc3)oc2C)c1 | -84*
O=c1cc(-c2ccccc2)oc2c(O)c(O)ccc12 | -92*
C[C@@H]1CN([C@@H](C)CO)S(=O)(=O)c2ccc(C#Cc3cccc(F)c3)cc2O[C@@H]1CN(C)S(=O)(=O)c1cn(C)cn1 | 32
COc1ccc(Cc2cnc(N)nc2N)cc1OC | -79*
Cc1[nH]n2c(=O)c3c(nc2c1-c1cccs1)CCC3 | -11
CCOc1ccc(C(=O)NCCc2csc(-c3cccc(F)c3)n2)cc1OCC | 54
CS(=O)(=O)c1ccc(-c2ccccc2C(N)=O)cc1 | 3
CCOC(=O)c1ccc(NC(=O)N2CCN(Cc3nc(-c4cccc(Cl)c4)oc3C)CC2)cc1 | -5
COCCN1CCN(C(=O)C2CCOCC2)Cc2cccnc21 | 5
Cc1ccc2cccc(NC(=O)c3ccccc3OCCN3CCCC3=O)c2n1 | -3
C=CCNC(=O)c1ccc(-c2cc(OC)ccc2F)o1 | 7
CC1CCN(C(=O)CN2C(=O)CCc3cc(S(=O)(=O)N4CCC(C)CC4)ccc32)CC1 | -6
CC[N+](CC)(CC)CCC(O)(c1ccccc1)C1CCCCC1 (centres undefined) | 22
CCC(C)n1ncn(-c2ccc(N3CCN(c4ccc(OCC5COC(Cn6cncn6)(c6ccc(Cl)cc6Cl)O5)cc4)CC3)cc2)c1=O (centres undefined) | -95*
CS(=O)(=O)N1CC(C(=O)Nc2nc(-c3ccccn3)cs2)Oc2ccccc21 (centres undefined) | -101*
CC(C)c1noc(C(C)NC(=O)Cc2noc3ccccc23)n1 (centres undefined) | 2
C[C@@H]1CCCCO[C@H](CN(C)C(=O)c2ccncc2)[C@@H](C)CN([C@H](C)CO)C(=O)c2cc(NS(=O)(=O)c3cccs3)ccc2O1 | 76
CN1CC2(CCN(Cc3nccn3C)CC2)OCC1=O | -6
CCC(=O)O[C@]1(C(=O)CO)CC[C@H]2[C@@H]3CCC4=CC(=O)CC[C@]4(C)[C@H]3CC[C@@]21C | 1
SMILES | Tg IFNy HTS
Cc1oc(-c2ccc(C(=O)NCCN3CCOCC3)cc2)nc1CN1CCc2ccccc21 | 55
COCCN1CCC(C(=O)N2CC=C(c3ccccc3)CC2)C1 (centres undefined) | 33
COc1cc(COC2CN(C3CCCC3)CC(=O)N(C(C)C)C2)cc(OC)c1 (centres undefined) | 2
O=C(NCCc1csc(-c2ccccc2)n1)[C@H]1CCCN1C(=O)Cc1ccc(F)cc1 | 4
COc1cccc(N(Cc2nc(-c3ccccc3)oc2C)S(=O)(=O)c2ccc(C)cc2)c1 | -1
CCC(=O)OCC(=O)[C@@]1(OC(=O)CC)[C@@H](C)C[C@H]2[C@@H]3CCC4=CC(=O)C=C[C@]4(C)[C@@]3(F)[C@@H](O)C[C@@]21C | -1
Cc1cnn(Cc2nc(-c3ccc(NC(=O)c4ccccc4C(F)(F)F)cc3)oc2C)c1 | -88*
C=C1c2cccc(O)c2C(=O)C2C(=O)[C@]3(O)C(=O)C(C(N)=O)C(=O)[C@@H](N(C)C)[C@@H]3[C@@H](O)[C@H]12 (some centres undefined) | -72*!
c1ccc(-c2nn3c(c2-c2ccnc4cc(OCCN5CCOCC5)ccc24)CCC3)nc1 | -78*
O=C(c1ccccn1)N1CC[C@H]2OCC[C@@]2(COc2ncccc2F)C1 | -21
[O-][NH2+]c1ccc(O)c2ncccc12 | -84*!
Cc1onc(-c2ccccc2)c1CNC(=O)C1CCN(c2nccc(C(F)(F)F)n2)CC1 | -66
O=C(Nc1cc(C(F)(F)F)cc(C(F)(F)F)c1)c1csc(-c2ccc(Cl)cc2)c1 | 48
C[C@H](NC(=O)C[C@H]1CC[C@H]2[C@@H](COc3ccc(NS(=O)(=O)c4ccc(Cl)cc4)cc3C(=O)N2C)O1)c1ccccc1 | -37
CCOc1ccc(-c2c(-c3ccccc3)ncn2CCC(N)=O)cn1 | -1
Cc1ccc(NC(=O)N2CCN(Cc3nc(-c4ccccc4C)oc3C)CC2)cc1F | 4
CC1CC(C)CN(C(=O)c2nc(-c3cccc(F)c3)n3c2CCCCC3)C1 (centres undefined) | -54
O=C(Nc1cc(F)cc(F)c1)N1CCCC2(C1)Nc1cccnc1NC2=NC1CCCC1 (centres undefined) | -86*
CO[C@H]1CN(C)C(=O)c2cc(NC(=O)C3CCCCC3)ccc2OC[C@@H](C)N(Cc2cccnc2)C[C@H]1C | 69
Cc1ccc(C(=O)NC(=S)NCCCN2CCOCC2)cc1 | -2
CSc1nsc(SCC(=O)Nc2ccc(C)cc2)n1 | 99
CS(=O)(=O)c1cccc(C(=O)Oc2ccccc2)c1 | -32
CS(=O)(=O)NC[C@@H]1OC[C@@H]2CCN(c3ccccn3)C[C@H]21 | 26
CC(=O)c1ccccc1-c1ccccc1C(=O)NC(C)C | -45
O=C(Cn1ncc2c(N3CCCCC3)ncnc21)NCc1ccncc1 | -29
c1cc(C2CCCN(Cc3cn[nH]c3C3CCCCC3)C2)[nH]n1 (centres undefined) | -43
Cc1ccc(CS(=O)(=O)N2CC[C@H]3[C@@H]2CCN3C)cc1 | -20
